{"source": "PubChem BioAssay AID903", "about": "(National Center for Advancing Translational Sciences (NCATS), 2007)", "note": "The campaign covered roughly 55,000 compounds. About 340 (0.62%) were called active. Inconclusive results (about 3%) are left out. Shown is part of a subset that was picked to be rich in actives. A call without a number means that no potency is given here. A number with no mark means an inactive call. Calls come from the whole dose curve; as a rule, active = well fitted cell-killing curve with a large enough effect; inconclusive = small, poorly fitted or top-dose-only effect; inactive = no such curve, though single readings can be large or run the other way. Potency is the fitted concentration of half-maximal effect.", "data": [{"assay": "qHTS Screen for Compounds that Selectively Target Cancer Cells with p53 Mutations: Cytotoxicity of p53 Null Cells at the Permissive Temperature; note: nearly all actives have a fitted effect of over 55% in size", "conditions": "H1299-neo p53 null cells, ATP luminescence, 24 h, 32C; series mostly up to 46.1 µM", "source_text": "NIH Chemical Genomics Center [NCGC] NIH Molecular Libraries Screening Centers Network [MLSCN] MLSCN Grant: 1 X01 MH079844-01 Assay Submitter (PI): Dr. SUN, YI, University of Michigan NCGC Assay Overview: Synthetic Lethal Screen for Compounds to Kill Cancer Cells with p53 Mutation. Tumor suppressor gene p53 serves as a major cellular barrier against tumorigenesis. […] The goal of this screening is to identify small molecule probes that selectively kill cancer cells with mutations in p53. This screening was carried out using two lines of H1299 lung cancer cells. The H1299-p53 A138V line express a temperature sensitive p53 mutant (p53ts) in which the mutant p53 protein (A138V) is in the mutant confirmation when grown at 39C (the nonpermissive temperature) and in the wild type conformation when grown at 32C (the permissive temperature). A H1299-neo line (p53 null) grown at both 39C and 32C were used as counter-screens to filter out false positive associated with temperature shifting. The small molecular compounds that selectively target mutant p53-containing cancer cells were selected as candidate probes for further study. A cytotoxicity assay based on the measurement of ATP contents in cells was used in this screen. Concentration-responses of all the compounds in the library collection were determined in qHTS using the cell lines and temperature conditions as above.\nNCGC Assay Protocol Summary: Both the H1299-p53A138V and H1299-neo cell lines were provided by Dr.Yi Sun, a PI at the University Michigan. The cells were maintained and cultured at 37C. The resuspended frozen cells were used to plate the cells in the 1536-well assay plates at a density of 600 cells per well in 5 ul medium. The assay plates with the cells were incubated at 37C for 16 to 30 hours before the experiments. The library compounds in DMSO solution were added to the cells in assay plates and incubated 24 hours at 39C (for mutant p53 conformation) or 32C (for normal p53 conformation as control). An ATP_lite assay kit (PerkinElmer) was used to determine the cell viability. Tomaxifen (100uM) was used as the positive control for cell killing. Data were normalized to the controls for basal activity (DMSO only) and 100% killing (100uM tamoxifen). AC50 values were determined from concentration-response data modeled with the standard Hill equation. P53 assay protocol: 1. Reagent; 5 uL H1299-p53A138V or H1299-neo cell cells/well 2. Time; overnight; 37C incubation 3. Compounds; 23 nL; 5.9 nM to 46 uM 4. Controls; 23 nL; Tamoxifen 100 uM 5. Time; 24 hr; 32C incubation 6. Reagent; 3 uL; ATP_Lite reagent 7. Time; 20 min; Room Temperature 8. Detection; Luminescence; Viewlux plate reader Keywords: p53, synthetic lethal, cancer, cell viability, cytotoxicity, H1299 cell line, luminescence, MLSMR, MLSCN, NIH Roadmap, qHTS, NCGC", "values": [{"compound": "Cc1ccc(C(=O)Nc2ccc3[nH]c(=O)c(=O)[nH]c3c2)cc1", "Potency": "inactive"}, {"compound": "O=C(COc1ccccc1)OCc1cc(=O)n2nc(-c3cccs3)sc2n1", "Potency": "inactive"}, {"compound": "COc1ccc(NC(=O)c2ccco2)cc1NC(=O)c1ccc(C#N)cc1F", "activity change, negative = cytotoxicity": "-5.82% [at 9.22 µM]"}, {"compound": "O=C(NCc1ccc(F)cc1)c1ccc(Cn2c(SCc3ccc(F)cc3)nc3cccnc32)cc1", "Potency": "inactive"}, {"compound": "Cc1ccc(-n2nnnc2CNC(=O)c2ccccc2C)cc1C", "Potency": "inactive"}, {"compound": "Cc1cc(OCC(=O)Nc2ncn[nH]2)c(C)c(C)c1Br", "Potency": "inactive"}, {"compound": "Cc1ccc(CN2CCC(CNC(=O)c3cnn(-c4ccccc4Cl)c3C3CCN(C(=O)OC(C)(C)C)CC3)CC2)cc1", "Potency": "inactive"}, {"compound": "COc1ccccc1C1C(C(=O)N2CCCCC2)=C(C)Nc2nc3ccccc3n21", "note": "(stereo unspecified)", "Potency": "inactive"}, {"compound": "O=C(Nc1ccc(OC(F)(F)F)cc1)C1CCCN(S(=O)(=O)c2ccc(Br)s2)C1", "note": "(stereo unspecified)", "Potency": "inactive"}, {"compound": "CCOc1cc(CNCc2ccccn2)ccc1OCC(=O)NC(C)(C)C", "Potency": "inactive"}, {"compound": "Cc1ccc(-c2nnc(SCC(=O)N/N=C/c3cccs3)n2-c2ccc(C)cc2)cc1", "Potency": "inactive"}, {"compound": "Cc1ccc(CSc2nc3cccnc3n2Cc2ccc(C(=O)NC3CC3)cc2)cc1", "Potency": "2.51 µM (active)"}, {"compound": "COc1ccc(C(=O)NCC(c2ccc(N(C)C)cc2)N2CCc3ccccc32)c(OC)c1", "note": "(stereo unspecified)", "Potency": "inactive"}, {"compound": "CCCC(=O)Nc1cccc(NC(=S)NC(=O)C(C)Oc2ccc(Cl)cc2Cl)c1", "note": "(stereo unspecified)", "Potency": "inactive"}, {"compound": "Cc1ccc(NC(=O)c2cn3c4c(ccc(Cl)c4c2=O)OC(C)C3)cc1C", "note": "(stereo unspecified)", "Potency": "inactive"}, {"compound": "COc1ccc(-n2ccnc(NCCc3ccc(Cl)cc3)c2=O)cc1OC", "Potency": "inactive"}, {"compound": "O=C(NC1CCCC1)C(c1ccccn1)N(C(=O)c1csnn1)C1CCCC1", "note": "(stereo unspecified)", "Potency": "inactive"}, {"compound": "Cc1ccc(CNC(=O)CCC(=O)N2CC(C)Sc3ccccc32)cc1", "note": "(stereo unspecified)", "Potency": "inactive"}, {"compound": "Cc1cccc(NC(=O)Cn2cc(S(=O)(=O)Cc3ccccc3Cl)c3ccccc32)c1", "Potency": "inactive"}, {"compound": "CCC(CC)c1nn2cc(-c3ccccc3)nc2s1", "Potency": "6.31 µM (active)"}, {"compound": "CCC1(C)CC(=O)c2c(ccc3oc(C(=O)Nc4ccc(C(C)=O)cc4)c(C)c23)O1", "note": "(stereo unspecified)", "Potency": "inactive"}, {"compound": "COc1ccc(-c2csc(-c3c(N)c(C(=O)c4ccc(OC)c(OC)c4)n4ccccc34)n2)cc1", "Potency": "inactive"}, {"compound": "CN(C)CCCNC(=S)NCc1ccc(Cl)cc1", "Potency": "inactive"}, {"compound": "O=c1c(Cl)c(NCc2ccc(F)cc2Cl)cnn1C12CC3CC(CC(C3)C1)C2", "Potency": "inactive"}, {"compound": "COc1ccc2oc(-c3cccc(NC(=O)CSc4ccc(Cl)cc4)c3)nc2c1", "Potency": "inactive"}, {"compound": "COc1cccc(CNC(=O)c2ccc3c(c2)N(Cc2ccc(C(F)(F)F)cc2)C(=O)c2ccccc2S3)c1OC", "Potency": "inactive"}, {"compound": "Cc1ccc(C2CCN(C(=O)c3cnn(-c4ccccc4Cl)c3C3CCN(C(=O)OC(C)(C)C)CC3)C2)cc1", "note": "(stereo unspecified)", "Potency": "inactive"}, {"compound": "CCOc1ccc(CCNC(=O)c2cc3c(=O)n(C)c4ccccc4c3n2C)cc1", "Potency": "inactive"}, {"compound": "Cc1ccc(CSCC(N)C(=O)O)cc1", "note": "(stereo unspecified)", "Potency": "inactive"}, {"compound": "CCCCOc1ccc(CN2C(=O)C(=O)c3cc(Br)cc(C)c32)cc1OC", "Potency": "35.5 µM (active)"}, {"compound": "O=C(NC1CC(=O)N(c2ccc(Cl)cc2)C1)C1CCCC1", "note": "(stereo unspecified)", "Potency": "inactive"}, {"compound": "CCOC(=O)c1ccc(NC(=O)C2CC(=O)NC(=Nc3ccc(C)c(C)c3)S2)cc1", "note": "(stereo unspecified)", "Potency": "inactive"}, {"compound": "COc1ccc(CNC(=O)CS(=O)Cc2nc(-c3cccc(C)c3)oc2C)cc1", "note": "(stereo unspecified)", "Potency": "inactive"}, {"compound": "O=C(CC1N=C2c3ccccc3N=C(SCc3ccc(F)cc3)N2C1=O)NCc1cccs1", "note": "(stereo unspecified)", "Potency": "inactive"}, {"compound": "CC(=O)c1ccc(NC(=O)Nc2ccc([N+](=O)[O-])cc2C)cc1", "Potency": "inactive"}, {"compound": "CCc1cc2c(-c3ccccc3)cc(=O)oc2c2c1OCN(Cc1ccc(C)cc1)C2", "Potency": "inactive"}, {"compound": "CCCCc1nn2c(=O)cc(COC(=O)c3cccc(NC(=O)COc4ccccc4)c3)nc2s1", "Potency": "inactive"}, {"compound": "CC(C)NC(=S)N1CCN(S(C)(=O)=O)CC1", "Potency": "inactive"}, {"compound": "CC1CCN(C(=O)Cn2c(=O)n(-c3ccc(Cl)cc3)c(=O)c3c4c(sc32)CCC4)CC1", "Potency": "inactive"}, {"compound": "CC(C)c1ccc(NC(=O)c2ccc3c(O)c(S(=O)(=O)c4ccccc4)c(=O)[nH]c3c2)cc1", "Potency": "12.6 µM (active)"}, {"compound": "CCOC(=O)CSc1nc2ccc(C)cc2[nH]1", "Potency": "inactive"}, {"compound": "Cc1cc(=O)n(CC(=O)Nc2cccc([N+](=O)[O-])c2)c(-n2nc(C)cc2C)n1", "Potency": "inactive"}, {"compound": "Cc1ccc2nc(/C(C#N)=C/c3ccccc3F)[nH]c2c1", "Potency": "inactive"}, {"compound": "Brc1ccc(-c2csc(N/N=C/c3ccc4c(c3)OCO4)n2)cc1", "Potency": "inactive"}, {"compound": "Clc1ccc(-n2nnnc2-c2cnc(-c3ccccn3)nc2-c2cccs2)cc1", "Potency": "inactive"}, {"compound": "COC(=O)c1c(NC(=O)c2ccc(Cl)c(Cl)c2)sc2c1CCCC2", "Potency": "inactive"}, {"compound": "COC(=O)c1cc2occc2n1Cc1nc(-c2ccc(C)cc2)oc1C", "Potency": "inactive"}, {"compound": "CCOc1ccccc1NC(=O)C1CCCN(S(=O)(=O)c2cn(C)cn2)C1", "note": "(stereo unspecified)", "Potency": "inactive"}, {"compound": "CCCc1nn2c(=O)cc(COC(=O)c3ccc(NC(=O)C(C)Oc4ccccc4)cc3)nc2s1", "note": "(stereo unspecified)", "Potency": "inactive"}, {"compound": "Cc1nc2ccc(S(=O)(=O)N(CC(=O)Nc3ccc(F)cc3)Cc3ccccc3)cc2s1", "Potency": "inactive"}, {"compound": "O=C(Nc1c2c(nc3ccccc13)CCCC2)c1ccccc1Br", "Potency": "inactive"}, {"compound": "Cn1c(=O)cc(OCC(=O)N2CCN(c3ccccc3F)CC2)c2ccccc21", "Potency": "inactive"}, {"compound": "CCC(C)NC(=O)c1ccccc1NC(=O)c1ccccc1N(C)S(C)(=O)=O", "note": "(stereo unspecified)", "Potency": "inactive"}, {"compound": "Cc1cccc(-c2nnc(SCC(=O)N3CCCc4ccccc43)o2)c1", "Potency": "inactive"}, {"compound": "CC(C)(C)c1ccc(C(=O)NCC(=O)OCN2C(=O)c3ccccc3C2=O)cc1", "Potency": "inactive"}, {"compound": "COc1ccc(S(=O)(=O)c2c(Nc3cccc(Cl)c3)sc(C(=O)c3ccccc3)c2N)cc1", "Potency": "inactive"}, {"compound": "Cc1ccccc1NC(=O)c1c(NC(=O)c2ccccc2F)sc2c1CCC(C)C2", "note": "(stereo unspecified)", "Potency": "inactive"}, {"compound": "CCOC(=O)NC(=O)CSc1nnc(SCCC(=O)O)s1", "Potency": "inactive"}, {"compound": "COc1ccc2c(c1)Cc1sc(NC(=O)c3ccccc3Br)nc1-2", "Potency": "inactive"}, {"compound": "CC(=O)c1cccc(NC(=O)CSc2nc3c(c(=O)[nH]2)CCC3)c1", "Potency": "inactive"}, {"compound": "Cc1cccc(N2CCN(C(=O)c3ccc(Nc4nc5ccccc5n5nnnc45)cc3)CC2)c1C", "Potency": "inactive"}]}]}
